Experimental data: PubChem BioAssay (NCI)
This is part of a sample that, as a whole, favours compounds with a hit. Of some 79,000 tested, about 15% had one in any assay. The source made the active and inactive calls. Rule as the data show it: active = growth inhibition above about 70%; inactive = the rest.

What was measured:
[1] = NCI Yeast Anticancer Drug Screen. Data for the rad52 strain (AID 147);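 also: 0% = growth of vehicle-treated control cultures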; conditions: S. cerevisiae rad52 mutant growth inhibition, stronger effect = higher value
Method in brief: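 Measured: yeast growth inhibition. System: strain with a defined DNA damage repair alteration. Reference: vehicle-treated control cultures.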

[2] = NCI Yeast Anticancer Drug Screen. Data for the wt1 strain (AID 149);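 also: 0% = growth of vehicle-treated wt1 cultures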; conditions: S. cerevisiae wt1 strain (SPY 50644) growth inhibition, stronger effect = higher value
Method in brief: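 Measured: growth of wt1 yeast under compound versus vehicle treatment, reported as inhibition.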

[3] = NCI Yeast Anticancer Drug Screen. Data for the rad50EPP+ strain (AID 151);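 also: 0% = growth of vehicle-treated control cultures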; conditions: S. cerevisiae rad50 mutant strain, stronger effect = higher value
Method in brief: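 One strain with a rad50 alteration (rad50EPP+) was compound-treated, its growth then compared to that of vehicle controls.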

[4] = NCI Yeast Anticancer Drug Screen. Data for the mgt1 strain (AID 153); conditions: S. cerevisiae mgt1 mutant growth inhibition, stronger effect = higher value
Method in brief: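 After exposure of the mgt1 yeast mutant to compound, growth was measured and reported as inhibition compared with vehicle controls.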

[5] = NCI Yeast Anticancer Drug Screen. Data for the rad50 strain (AID 155);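 also: 0% = growth of vehicle-only cultures of the same strain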; conditions: S. cerevisiae rad50 strain growth inhibition, stronger effect = higher value
Method in brief: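 Growth of the mutant yeast was measured after compound exposure and referenced to vehicle-treated cultures.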

[6] = NCI Yeast Anticancer Drug Screen. Data for the mec2-1 strain (AID 157); conditions: S. cerevisiae mec2-1 strain, stronger effect = higher value
Method in brief: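 Test agents were screened against the mec2-1 yeast strain, with defined DNA repair or cell cycle alteration. Growth was scored as inhibition against vehicle-only controls.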

[7] = NCI Yeast Anticancer Drug Screen. Data for the rad14 strain (AID 159);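 also: 0% = growth of vehicle-treated control cultures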; conditions: S. cerevisiae rad14 strain growth inhibition, stronger effect = higher value
Method in brief: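 Here, inhibition of yeast growth was measured after compound exposure, using a strain with a genetic defect in DNA damage repair and vehicle-treated cultures as the reference.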

[8] = NCI Yeast Anticancer Drug Screen. Data for the sgs1 mgt1 strain (AID 161);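 also: 0% = growth of cultures given vehicle only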; conditions: S. cerevisiae sgs1 mgt1 strain, stronger effect = higher value
Method in brief: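 Read-out: growth inhibition vs vehicle controls. Cells: mutant yeast strain deficient in DNA damage repair.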

[9] = NCI Yeast Anticancer Drug Screen. Data for the CLN2oe strain (AID 163);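 also: 0% = growth of vehicle-only control cultures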; conditions: S. cerevisiae CLN2oe strain, stronger effect = higher value
Method in brief: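 Here, growth inhibition in a cell-cycle-altered yeast strain after compound exposure was quantified against vehicle control growth.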

[10] = NCI Yeast Anticancer Drug Screen. Data for the cln2 rad14 strain (AID 165);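 also: 0% = growth equal to vehicle treated cultures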; conditions: S. cerevisiae cln2 rad14 strain, stronger effect = higher value
Method in brief: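 Growth of compound-exposed yeast (cln2 rad14 genotype) measured and expressed as inhibition relative to vehicle.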

[11] = NCI Yeast Anticancer Drug Screen. Data for the bub3 strain (AID 167); conditions: S. cerevisiae bub3 mutant strain, stronger effect = higher value
Method in brief: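 Whole-cell yeast assay. The mutant strain was incubated with compounds, and growth inhibition was determined by comparison with vehicle-treated cells.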

[12] = NCI Yeast Anticancer Drug Screen. Data for the wt2 strain (AID 169);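 also: 0% = growth of vehicle-treated yeast cultures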; conditions: S. cerevisiae wt2 strain growth inhibition, stronger effect = higher value
Method in brief: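 Genetically defined yeast strains from a DNA-repair/cell-cycle panel were used. Compound-exposed yeast growth was measured, and the inhibition was calculated relative to vehicle treatment.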

[13] = NCI Yeast Anticancer Drug Screen. Data for the mlh1 strain (AID 171);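 also: 0% = growth of vehicle-treated control cultures of the same strain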; conditions: S. cerevisiae mlh1 strain growth inhibition, stronger effect = higher value
Method in brief: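 Here the genetically defined yeast mutant is grown with each compound, and the extent to which its growth falls below that of vehicle-exposed cells is reported.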

[14] = NCI Yeast Anticancer Drug Screen. Data for the sgs1 strain (AID 173);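 also: 0% = growth of vehicle-only control cultures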; conditions: S. cerevisiae sgs1 mutant, stronger effect = higher value
Method in brief: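 Relative growth inhibition, referenced to vehicle, was determined in a yeast strain with a defined alteration affecting DNA damage repair or cell cycle control after compound exposure.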

[15] = NCI Yeast Anticancer Drug Screen. Data for the mlh1 rad18 strain (AID 175); conditions: S. cerevisiae mlh1 rad18 strain growth inhibition, stronger effect = higher value
Method in brief: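 In this whole-cell yeast screen, a strain with altered DNA damage repair is challenged with compound, and its growth is measured against matched vehicle-treated controls.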

[16] = NCI Yeast Anticancer Drug Screen. Data for the rad18 strain (AID 177); conditions: S. cerevisiae rad18 mutant growth inhibition, stronger effect = higher value
Method in brief: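 Screen uses a yeast strain with a defined lesion in DNA damage repair; compound effect is read as loss of growth compared to untreated vehicle cultures.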

[17] = at 5.0 µM (retest, dose inferred, filed as 0.5)
[18] = at 50.0 µM (retest, dose inferred, filed as 5.0)

Measured: growth inhibition

Cc1cc(C)c2[s+]snc2c1
inactive: [1]; at 1.2 µM 12% | [1]; at 3.7 µM 7% | [1]; at 11.0 µM 16% | [1]; at 33.0 µM 29% | [1]; at 100.0 µM 54% | [2]; at 1.2 µM -36% | [2]; at 3.7 µM 1% | [2]; at 11.0 µM 1% | [2]; at 33.0 µM 9% | [2]; at 100.0 µM 26% | [3]; at 1.2 µM 1% | [3]; at 3.7 µM 5% | [3]; at 11.0 µM 5% | [3]; at 33.0 µM 20% | [4]; at 1.2 µM 1% | [4]; at 3.7 µM 3% | [4]; at 11.0 µM 6% | [4]; at 33.0 µM 12% | [4]; at 100.0 µM 23% | [5]; at 1.2 µM 0% | [5]; at 3.7 µM 1% | [5]; [17] -5% | [5]; at 11.0 µM 3% | [5]; at 33.0 µM 9% | [5]; [18] 23% | [5]; at 50.0 µM 50.5% | [5]; at 100.0 µM 20% | [6]; at 1.2 µM -3% | [6]; at 3.7 µM -5% | [6]; [17] -6% | [6]; at 11.0 µM -3% | [6]; at 33.0 µM 10% | [6]; [18] 68% | [6]; at 50.0 µM 50.2% | [6]; at 100.0 µM 29% | [7]; at 1.2 µM 2% | [7]; at 3.7 µM 4% | [7]; at 11.0 µM 5% | [7]; at 33.0 µM 9% | [7]; at 100.0 µM 21% | [8]; [17] -1% | [8]; [18] 31% | [9]; at 1.2 µM -7% | [9]; at 3.7 µM -7% | [9]; at 11.0 µM -4% | [9]; at 33.0 µM -1% | [9]; at 100.0 µM 17% | [10]; [17] -19% | [10]; [18] 19% | [10]; at 50.0 µM 33.1% | [11]; at 1.2 µM -4% | [11]; at 3.7 µM -4% | [11]; [17] -5% | [11]; at 11.0 µM -5% | [11]; at 33.0 µM 1% | [11]; [18] 61% | [11]; at 50.0 µM 52% | [11]; at 100.0 µM 30% | [12]; at 1.2 µM -2% | [12]; at 3.7 µM 1% | [12]; at 11.0 µM 3% | [12]; at 33.0 µM 7% | [12]; at 100.0 µM 30% | [13]; at 1.2 µM 1% | [13]; at 3.7 µM 1% | [13]; at 11.0 µM 0% | [13]; at 33.0 µM 4% | [13]; at 100.0 µM 19% | [14]; at 1.2 µM 4% | [14]; at 3.7 µM 7% | [14]; at 11.0 µM 8% | [14]; at 33.0 µM 17% | [14]; at 100.0 µM 36% | [15]; [17] 2% | [15]; [18] 34% | [16]; at 1.2 µM 7% | [16]; at 3.7 µM 9% | [16]; at 11.0 µM 6% | [16]; at 33.0 µM 27% | [16]; at 100.0 µM 49%
active: [3]; at 100.0 µM 80% | [8]; at 50.0 µM 79% | [15]; at 50.0 µM 76%

O=C1/C(=C/c2ccc(Cl)c(Cl)c2)CNC/C1=C\c1ccc(Cl)c(Cl)c1
active: [1]; at 33.0 µM 76% | [1]; at 100.0 µM 93% | [2]; at 100.0 µM 95% | [4]; at 100.0 µM 94% | [5]; at 100.0 µM 95% | [6]; at 33.0 µM 74% | [6]; [18] 74% | [6]; at 50.0 µM 89.8% | [6]; at 100.0 µM 93% | [7]; at 100.0 µM 92% | [8]; at 50.0 µM 89.6% | [9]; at 100.0 µM 79% | [10]; at 50.0 µM 90.4% | [11]; [18] 82% | [11]; at 50.0 µM 91.8% | [11]; at 100.0 µM 92% | [12]; at 33.0 µM 96% | [12]; at 100.0 µM 97% | [13]; at 100.0 µM 94% | [14]; at 33.0 µM 78% | [14]; at 100.0 µM 94% | [15]; [18] 86% | [15]; at 50.0 µM 90.3% | [16]; at 100.0 µM 94%
inactive: [1]; at 1.2 µM 22% | [1]; at 3.7 µM 22% | [1]; at 11.0 µM 27% | [2]; at 1.2 µM 28% | [2]; at 3.7 µM 25% | [2]; at 11.0 µM 29% | [2]; at 33.0 µM 63% | [3]; at 1.2 µM 14% | [3]; at 3.7 µM 27% | [3]; at 11.0 µM 19% | [3]; at 33.0 µM 32% | [3]; at 100.0 µM 32% | [4]; at 1.2 µM 5% | [4]; at 3.7 µM 13% | [4]; at 11.0 µM 35% | [4]; at 33.0 µM 69% | [5]; at 1.2 µM 12% | [5]; at 3.7 µM 20% | [5]; [17] 19% | [5]; at 11.0 µM 29% | [5]; at 33.0 µM 68% | [5]; [18] 62% | [5]; at 50.0 µM 50% | [6]; at 1.2 µM 25% | [6]; at 3.7 µM 23% | [6]; [17] -9% | [6]; at 11.0 µM 41% | [7]; at 1.2 µM 7% | [7]; at 3.7 µM 8% | [7]; at 11.0 µM 20% | [7]; at 33.0 µM 52% | [8]; [17] 27% | [8]; [18] 66% | [9]; at 1.2 µM 15% | [9]; at 3.7 µM 7% | [9]; at 11.0 µM 29% | [9]; at 33.0 µM 48% | [10]; [17] 10% | [10]; [18] 42% | [11]; at 1.2 µM -8% | [11]; at 3.7 µM -9% | [11]; [17] 20% | [11]; at 11.0 µM 13% | [11]; at 33.0 µM 69% | [12]; at 1.2 µM 1% | [12]; at 3.7 µM 0% | [12]; at 11.0 µM -12% | [13]; at 1.2 µM 5% | [13]; at 3.7 µM 13% | [13]; at 11.0 µM 35% | [13]; at 33.0 µM 69% | [14]; at 1.2 µM 29% | [14]; at 3.7 µM 33% | [14]; at 11.0 µM 49% | [15]; [17] 6% | [16]; at 1.2 µM 25% | [16]; at 3.7 µM 16% | [16]; at 11.0 µM 33% | [16]; at 33.0 µM 64%
